Experimental data as given in PubChem BioAssay AID1159580 (chemical genetic matrix, 2015).
The campaign covered roughly 5,500 compounds. About 2,000 (36%) were called active. Not shown: some 18% with an inconclusive outcome. Cut-off read from the data, not from the text of the source: active = normalized growth mostly below about 0.91 (no sharp cut-off); inconclusive = no clear call, values can overlap the other calls; inactive = mostly above about 0.92. Some of the results follow.

Assay: chemical genetic growth profiling, strain panel (AID 1159580);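 note: tested at 20 µM; growth read once vehicle control cultures reached saturation at 30 °C; 1 = growth at the plate median or of vehicle wells; lower values mean less growth of the strain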
Conditions: S. cerevisiae deletion strains, growth OD

Measured: normalized growth

FC(F)(F)C(Cl)Br (configuration not stated)
inactive: locus YAL021C, strain ccr4, hits give low values 1.02 | locus YAL026C, strain drs2, hits give low values 1.03 | locus YAL030W, strain snc1, hits give low values 1.02 | locus YBL061C, strain skt5, hits give low values 1.02 | locus YBR009C, strain hhf1, hits give low values 1.04 | locus YBR023C, strain chs3, hits give low values 1.03 | locus YBR171W, strain sec66, hits give low values 1.05 | locus YBR231C, strain swc5, hits give low values 1.03 | locus YBR279W, strain paf1, hits give low values 1.03 | locus YCL011C, strain gbp2, hits give low values 1.03 | locus YCL016C, strain dcc1, hits give low values 1.02 | locus YCL061C, strain MRC1, hits give low values 1.02 | locus YCL069W, strain vba3, hits give low values 1.02 | locus YCR088W, strain abp1, hits give low values 1.02 | locus YDL005C, strain med2, hits give low values 1.03 | locus YDL040C, strain nat1, hits give low values 1.02 | locus YDR001C, strain nth1, hits give low values 1.01 | locus YDR069C, strain doa4, hits give low values 1.02 | locus YDR137W, strain rgp1, hits give low values 1.07 | locus YDR159W, strain sac3, hits give low values 1.04 | locus YDR195W, strain ref2 1.05 | locus YDR297W, strain sur2, hits give low values 1.01 | locus YDR334W, strain swr1, hits give low values 1.02 | locus YDR335W, strain msn5, hits give low values 1.02 | locus YDR392W, strain spt3, hits give low values 1.01 | locus YEL003W, strain gim4, hits give low values 1.02 | locus YEL037C, strain rad23, hits give low values 0.997 | locus YEL061C, strain CIN8 (second series), hits give low values 1.02 | locus YER015W, strain faa2, hits give low values 1.02 | locus YER016W, strain bim1, hits give low values 1.04 | locus YER111C, strain swi4, hits give low values 1.03 | locus YER155C, strain BEM2 (second series), hits give low values 1.02 | locus YFR010W, strain ubp6, hits give low values 1.03 | locus YGL167C, strain pmr1, hits give low values 1.04 | locus YGL173C, strain kem1, hits give low values 1.02 | locus YGL227W, strain vid30, hits give low values 1.04 | locus YGL240W, strain doc1, hits give low values 1.02 | locus YGL253W, strain hxk2, hits give low values 1.02 | locus YHR013C, strain ard1, hits give low values 1.02 | locus YHR027C, strain rpn1, hits give low values 1.03 | locus YHR142W, strain chs7, hits give low values 1.03 | locus YJL092W, strain hpr5, hits give low values 1.01 | locus YJL095W, strain BCK1 (second series), hits give low values 1.01 | locus YJL115W, strain asf1, hits give low values 1.01 | locus YJL129C, strain trk1, hits give low values 1.06 | locus YJL154C, strain vps35, hits give low values 1.02 | locus YJL164C, strain tpk1, hits give low values 1.02 | locus YJL166W, strain qcr8, hits give low values 1.03 | locus YJL187C, strain SWE1, hits give low values 1.03 | locus YKL160W, strain elf1, hits give low values 1.02 | locus YKR026C, strain gcn3, hits give low values 1 | locus YKR091W, strain srl3, hits give low values 1.02 | locus YLL001W, strain dnm1, hits give low values 1.01 | locus YLL026W, hits give low values 1.02 | locus YLL041C, strain sdh2, hits give low values 1.02 | locus YLR027C, strain aat2, hits give low values 1.02 | locus YLR221C, strain rsa3, hits give low values 1.02 | locus YLR258W, strain gsy2, hits give low values 1.02 | locus YLR262C, strain YPT6 (second series), hits give low values 1.04 | locus YLR320W, strain mms22, hits give low values 1.03 | locus YLR342W, strain FKS1, hits give low values 1.02 | locus YLR357W, strain rsc2, hits give low values 1.07 | locus YLR370C, strain arc18, hits give low values 1.03 | locus YLR384C, strain iki3, hits give low values 1.02 | locus YML120C, strain ndi1, hits give low values 1.03 | locus YMR058W, strain fet3, hits give low values 1.02 | locus YMR125W, strain sto1, hits give low values 1.02 | locus YMR129W, hits give low values 1.03 | locus YMR205C, strain PFK2, hits give low values 1.03 | locus YMR231W, strain pep5, hits give low values 1.02 | locus YNL071W, strain lat1, hits give low values 1.03 | locus YNL209W, strain ssb2, hits give low values 1.02 | locus YNL248C, strain rpa49, hits give low values 1.03 | locus YNL322C, strain KRE1 (second series), hits give low values 1.02 | locus YNR049C, strain mso1, hits give low values 1.02 | locus YOR001W, strain rrp6, hits give low values 1.04 | locus YOR070C, strain gyp1, hits give low values 1.01 | locus YOR080W, strain dia2, hits give low values 1.02 | locus YOR083W, strain WHI5, hits give low values 1.01 | locus YOR106W, strain vam3, hits give low values 1.04 | locus YOR265W, strain rbl2, hits give low values 1.03 | locus YOR270C, strain vph1, hits give low values 1.08 | locus YOR290C, strain snf2, hits give low values 1.04 | locus YPL051W, strain arl3, hits give low values 1.04 | locus YPL078C, strain atp4, hits give low values 1.02 | locus YPL106C, strain sse1, hits give low values 1.02 | locus YPL240C, strain hsp82, hits give low values 1.02
